# Reference: PubChem BioAssay (NCATS)
# Inconclusive results are not listed. A number with no mark means an inactive call. The source made the active and inactive calls. Calls follow the shape of the dose curve; as a rule, active = well fitted cell-killing curve with a large enough effect; inconclusive = small, poorly fitted or top-dose-only effect, or effect the other way; inactive = no such curve, though single readings can be large or run the other way.
# Assay: Quantitative High-Throughput drug screen in 47 multiple myeloma cell lines against the NCATS MIPE library collection: KMS20_JCRB cell viability assay (AID 1918973); also: nearly all actives have a fitted effect of over 45% in size
# Settings: CellTiter-Glo ATP, 48 h; series mostly up to 45.8 µM; viability (% of DMSO): at the top concentration
# Text: PI: Beverly A. Mock Ph.D.
# Laboratory of Cancer Biology and Genetics,
# Center for Cancer Research, National Cancer Institute,
# National Institute of Health, Bethesda, Maryland
# Drug resistance and disease progression are common in multiple myeloma (MM) patients, underscoring the need for new therapeutic combinations. […] We hypothesized that effective combinations would reduce MYC expression and enhance p16 activity. […] These preclinical data identify potentially useful drug combinations for evaluation in drug-resistant MM and reveal potential mechanisms of combined drug sensitivity.
# Described herein is the primary MIPE qHTS used to cherrypick compounds. Validated compounds were then further tested for potential synergistic activiy.
# [1] Peat TJ, Gaikwad SM, Dubois W, Gyabaah-Kessie N, Zhang S, Gorjifard S, Phyo Z, Andres M, Hughitt VK, Simpson RM, Miller MA, Girvin AT, Taylor A, Williams D, D'Antonio N, Zhang Y, Rajagopalan A, Flietner E, Wilson K, Zhang X, Shinn P, Klumpp-Thomas C, McKnight C, Itkin Z, Chen L, Kazandijian D, Zhang J, Michalowski AM, Simmons JK, Keats J, Thomas CJ, Mock BA. Drug combinations identified by high-throughput screening promote cell cycle transition and upregulate Smad pathways in myeloma. Cancer Lett. 2023 Aug 1;568:216284. doi: 10.1016/j.canlet.2023.216284. Epub 2023 Jun 24. PMID: 37356470; PMCID: PMC10408729.
# SEQUENCE No. (e.g., 1, 2, 3, etc.); […] (e.g., Cells, Incubation, Reagent, etc.); VALUE and DESCRIPTION.
# 1; Cells; 5 uL; white, solid bottom 1536-well Greiner assay plate.
# 2; Compounds; 23 nL; Kalypsis pin tool (Wako USA) equipped with a 1536-well pin head to transfer to the assay plates.
# 3; Incubation; 48 hours; 37C incubation.
# 4; Reagent;5uL; CellTiter Glo (Promega).
# 5; Detector; 425V; Luminescence; Viewlux PerkinElmer.
# NOTES (numbers refer to Sequence numbers above)
# 1. The cell-based screening methods employed in this study were like those previously published. Briefly, the corresponding myeloma cell lines were screened in 1,536-well plates with 500 cells, 5-uL per well for inhibition of cell viability (assessed by measuring ATP levels with CellTiterGlo).
# 2. NCATS MIPE 4.0 library of approved and investigational drugs were added using the Kalypsis pin tool. Wells treated with DMSO only for 100% viability and media only wells for 0% viability were used as controls.
# 3. The assay plates were covered and incubated for 48 hours in a 37C, 5% CO2 incubator with controlled humidity.
# 4. After 48 hours, CellTilter-GloTM luminescent substrate mix (Promega) reagent was added to the assay plate and plates we incubated for 5 min at room temperature.
# 5. Signal was measured as median relative luminescence units on a ViewLux (PerkinElmer) multiplate reader.
# [1] Heske CM, Davis MI, Baumgart JT, Wilson K, Gormally MV, Chen L, Zhang X, Ceribelli M, Duveau DY, Guha R, Ferrer M, Arnaldez FI, Ji J, Tran HL, Zhang Y, Mendoza A, Helman LJ, Thomas CJ. Matrix Screen Identifies Synergistic Combination of PARP Inhibitors and Nicotinamide Phosphoribosyltransferase (NAMPT) Inhibitors in Ewing Sarcoma. Clin Cancer Res. 2017 Dec 1;23(23):7301-7311. doi: 10.1158/1078-0432.CCR-17-1121. Epub 2017 Sep 12. PMID: 28899971; PMCID: PMC6636827.
# Potency is read from the fitted curve at half-maximal effect.
SMILES,Potency,viability (% of DMSO) [%]
CCOC(=O)[C@H](CCc1ccccc1)N[C@H]1CS[C@H](c2cccs2)CN(CC(=O)O)C1=O,1.66 µM (active),–
COc1cc(NCc2ccc3nc(N)nc(N)c3c2C)cc(OC)c1OC,7.43 µM (active),–
COc1cc2nc(N3CCCN(C)CC3)nc(NC3CCN(Cc4ccccc4)CC3)c2cc1OC,0.833 µM (active),–
O=S(=O)(c1cccc2cnccc12)N1CCCNCC1,–,110
CC[C@H](NC(C)C)[C@H](O)c1ccc(O)c2[nH]c(=O)ccc12,–,141
O=C(O)c1cn(C2CC2)c2cc(N3CCNCC3)c(F)cc2c1=O,–,153
CCn1cc(C(=O)O)c(=O)c2cc(F)c(N3CCNCC3)nc21,–,98.5
COc1nc(N)nc2c1ncn2[C@@H]1O[C@H](CO)[C@@H](O)[C@@H]1O,23.5 µM (active),–
N=C(N)c1ccc(OCCCCCOc2ccc(C(=N)N)cc2)cc1,10.5 µM (active),–
C[C@@H]1C[C@H]2[C@@H]3CCC4=CC(=O)C=C[C@]4(C)[C@@]3(Cl)[C@@H](O)C[C@]2(C)[C@@]1(OC(=O)c1ccco1)C(=O)CCl,7.43 µM (active),–
Nc1[nH]c(=O)ncc1F,–,133
O=C(O)C1CCCN(CCC=C(c2ccccc2)c2ccccc2)C1 (stereo not given),–,145
Oc1c(Cl)cc(Cl)c2cccnc12,11.8 µM (active),–
NNC(=O)c1ccncc1,–,119
CC(C)(C)NC(=O)[C@H]1CC[C@H]2[C@@H]3CC[C@H]4NC(=O)C=C[C@]4(C)[C@H]3CC[C@]12C,3.32 µM (active),–
NS(=O)(=O)c1cc2c(cc1Cl)NC(C(Cl)Cl)NS2(=O)=O (stereo not given),–,115
CCCCc1oc2ccc(NS(C)(=O)=O)cc2c1C(=O)c1ccc(OCCCN(CCCC)CCCC)cc1,9.35 µM (active),–
CCCCCCNC(=O)n1cc(F)c(=O)[nH]c1=O,–,129
OCc1ccc(-c2nn(Cc3ccccc3)c3ccccc23)o1,1.87 µM (active),–
COc1ccc(C(=O)CC(=O)c2ccc(C(C)(C)C)cc2)cc1,2.96 µM (active),–

SMILES,Potency,viability (% of DMSO) [%]
Cn1c(=O)c2c(ncn2CC(O)CO)n(C)c1=O (stereo not given),–,114
C[C@]12C=CC(=O)C=C1CC[C@@H]1[C@@H]2C(=O)C[C@@]2(C)[C@H]1CC[C@]2(O)C(=O)CO,0.129 µM (active),–
CNS(=O)(=O)Cc1ccc2[nH]cc(CCN(C)C)c2c1,–,111
CCCc1nc(C)c2c(=O)[nH]c(-c3cc(S(=O)(=O)N4CCN(CC)CC4)ccc3OCC)nn12,11.8 µM (active),–
N[C@@H](C(=O)N[C@@H]1C(=O)N2C(C(=O)O)=C(Cl)CS[C@H]12)c1ccccc1,–,83
C#CCN[C@@H]1CCc2ccccc21,–,132
CCOCC(O)COc1ccc(NC(=O)CC[S+](C)C)cc1 (stereo not given),–,99.1
Nc1nc(=S)c2[nH]cnc2[nH]1,1.32 µM (active),–
Nc1ccc(S(=O)(=O)Nc2ccccn2)cc1,–,107
CC(N)C12CC3CC(CC(C3)C1)C2 (stereo not given),–,136
C1CCC(C(CC2CCCCN2)C2CCCCC2)CC1 (stereo not given),6.62 µM (active),–
CC1=C(C(=O)O)N2C(=O)[C@@H](NC(=O)C(N)c3ccccc3)[C@H]2SC1 (stereo not given in full),–,86.6
CN(CCOc1ccc(CC2SC(=O)NC2=O)cc1)c1ccccn1 (stereo not given),–,117
NC1(c2ccc(-c3nc4ccn5c(=O)[nH]nc5c4cc3-c3ccccc3)cc2)CCC1,5.26 µM (active),–
CCOC(=O)c1ccc(C#Cc2ccc3c(c2)C(C)(C)CCS3)nc1,–,129
CNC(=O)c1cc(Oc2ccc(NC(=O)Nc3ccc(Cl)c(C(F)(F)F)c3)cc2)ccn1,16.6 µM (active),–
COc1cc2c(Nc3ccc(Br)cc3F)ncnc2cc1OCC1CCN(C)CC1,9.35 µM (active),–
CCCN[C@H]1CCc2nc(N)sc2C1,–,98.4
O=C(O)c1cccnc1,–,93.4
COC(=O)Nc1nc2ccc(C(=O)c3ccccc3)cc2[nH]1,1.32 µM (active),–
